# From PubChem BioAssay
# This is one part of a sample in which hits are shown more often than they occur.
# TTR transcr act: activators of transthyretin transcription; 92,000 tested, 1.3% active; AID 1117267; SH-SY5Y TTR promoter Gaussia luciferase, luminescence; 100% = recombinant luciferase protein wells; activation, % at 16.7 µM;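 active = activation above the mean of all tested compounds plus 3 SD, cut at about 9.5% in these data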;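 note: cells exposed to compounds for one day before reading; 0% = median of all test compound wells on the plate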
# TTR inh HuH7: counter-screen for TTR activators: TTR transcription inhibitors in HuH7 cells; inhibition, % at 16.7 µM; shares compounds with TTR transcr act; HuH7 TTR promoter-Gaussia luciferase reporter, luminescence; 1,100 tested, 4% active;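 active = average inhibition above the solvent-only control wells' mean plus 3 SD, cut at about 15% in these data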;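 note: 0% = cells with DMSO only and 100% = cells with inhibitor control FD; inhibitors lower well luminescence so higher value means more inhibition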
# TTR up confirm: confirmation of human transthyretin transcription activators; SHSY5Y TTR promoter Gaussia luciferase, luminescence; 100% = purified Lucia enzyme wells, no cells; 1,100 tested, under 10 active; shares compounds with TTR transcr act; activation, % at 16.7 µM;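 active = mean activation above a set limit taken from the earlier primary screen, cut at about 11% in these data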;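 note: 0% = DMSO-treated cells and 100% = recombinant Lucia luciferase without cells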
# Active calls of the source: *.
SMILES,TTR transcr act,others
CCCCCCCCN1C(=O)[C@@H](CC(=O)NCc2cccc(C(F)(F)F)c2)C[C@@]2(C(=O)OC)C1=C[C@H](C(C)C)O[C@@H]2C1CC1,-1,
CC(C)CN(C(=O)c1cccc(Cl)c1)c1c(N)n(CC(C)C)c(=O)[nH]c1=O,5,
O=C1CC(c2ccccc2)CC(=O)N1c1ccccc1,1,
CO[C@H]([C@H](C)/C=C/N(C)C=O)[C@@H](C)C(=O)CC[C@H](C)[C@H](O)[C@H](C)[C@H]1OC(=O)/C=C/C(C)=C/C[C@H](O)C[C@@H]2C=CC[C@@H](C[C@H](OC)[C@@H](C)[C@@H](OC)C[C@@H](OC)[C@@H]1C)O2,3,
CCn1nc(C)c(CN2CCCC(C(=O)c3cccc(OC(C)C)c3)C2)c1C (stereo not given),-2,
CCN(c1ccc2c(c1)OCO2)S(=O)(=O)c1cc2c(cc1Br)CCN2C(=O)C1CC1,2,
COc1cc(OC)c(C2C(C#N)=C(C)NC(C)=C2C#N)c(C(=O)O)c1,30*,TTR inh HuH7=-3;TTR up confirm=1
CCOC(=O)CSc1nc(-c2ccncc2)ccc1C#N,24*,TTR inh HuH7=-1;TTR up confirm=-1
COc1ccc(Br)cc1CN1CCCCCC1,-2,
Cc1cc(C)nc(NCc2ccc(Cl)cc2)n1,-1,
CC(C)(C)S(=O)N1Cc2ccc(CO)cc2[C@H]1CCO (stereo not given in full),3,
O=C1NCCSC1c1ccccc1 (stereo not given),2,
CCOc1ccc(CCNC(=O)C2CCCCC2)cc1OCC,-1,
C=CCN(C)C(C#Cc1ccccc1)c1ccccc1C(F)(F)F (stereo not given),0,
CC(=O)c1sc2nc(-c3ccc(C)cc3)c3c(c2c1N)CCCC3,3,
COc1ccc(S(=O)(=O)Nc2ccc(C)cn2)cc1,14*,TTR inh HuH7=-12;TTR up confirm=6
O=c1nc(-c2ccccc2)nc(-c2ccccc2)[nH]1,-4,
COc1ccc(S(=O)(=O)Nc2ccc3c(c2)OCO3)cc1OC,17*,TTR inh HuH7=-15;TTR up confirm=0
COc1ccc(NC(=O)CCc2c(C)nn(-c3ccc(N4CCOCC4)nn3)c2C)cc1,12*,TTR inh HuH7=-6;TTR up confirm=1
CCCNC(=O)c1cc(S(=O)(=O)N2CCC3(CC2)OCCO3)ccc1F,-1,
O=C(COC(=O)c1ccccc1O)NNC(=O)c1ccc(Br)cc1,9.9*,TTR inh HuH7=-5;TTR up confirm=2
CC(C)(C)c1ccc(S(=O)(=O)N2CCN(Cc3cc4c(cc3O)OCO4)CC2)cc1,15*,TTR inh HuH7=-7;TTR up confirm=1
CCOC(=O)C1CCN(C(=O)C(C)(C)NC(=O)Nc2ccc(OC)c(Cl)c2)CC1,-1,
CC(C)Cc1nnc(NC(=O)CCN2C(=O)c3ccccc3C2=O)s1,0,
CSCCC(NS(=O)(=O)c1ccc(Br)cc1)C(=O)OCC(=O)NC1CC1 (stereo not given),-1,
SMILES,TTR transcr act,others
O=C(NCc1nc(-c2ccc(C(F)(F)F)cc2)no1)Nc1cc(Cl)cc(Cl)c1,-2,
O=C(CSc1nc2ccccc2n1-c1ccccc1)NCC1CCCO1 (stereo not given),2,
Nn1c(=O)c2ccccc2n2c(SCc3ccc(C(F)(F)F)cc3)nnc12,5,
CCC(c1nnc(SCC(=O)N(C)c2ccccc2)n1Cc1ccccc1)N(C)C (stereo not given),3,
Cc1ccc(OCCNC(=O)CCNC(=O)c2ccc(Cl)cc2)cc1,-1,
Cc1nc(C)c(-c2ccc(SCc3ccccc3C)nn2)s1,16*,TTR inh HuH7=8;TTR up confirm=-1
CSc1cccc(Nc2ccc(S(=O)(=O)N3CCOCC3)cc2[N+](=O)[O-])c1,1,
CN(C)NC(=S)Nc1cccc(Cl)c1,1,
O=C1OCc2ccc(NC(=O)C3CC3)cc21,21*,TTR inh HuH7=-6;TTR up confirm=0
O=[N+]([O-])c1cc(Cl)ccc1-c1nc(-c2ccncc2)no1,10*,TTR inh HuH7=-3;TTR up confirm=0
CC(=O)c1sc(-c2ccccc2)cc1NS(=O)(=O)c1ccc(C)cc1,4,
C[C@H](CO)N1C[C@H](C)[C@@H](CN(C)C(=O)c2ccc3c(c2)OCO3)Oc2cc(/C=C/c3ccccc3)ccc2S1(=O)=O,-3,
Cn1ccs/c1=N\C(=O)Nc1ccccc1,52*,TTR inh HuH7=-3;TTR up confirm=1
CCOC(=O)[C@H]1[C@H]2COc3ccc(Cl)cc3[C@@H]2N2C(=O)c3ccc(C)cc3NC(=O)[C@@]12C,13*,TTR inh HuH7=-10;TTR up confirm=-1
COc1ccc(C(=O)O)c(O)c1,1,
N#CC1C(C#N)N2CCCN2C1c1ccc(Br)cc1 (stereo not given),0,
Cc1cccc(Nc2nc(N)c([N+](=O)[O-])c(N3CCN(C)CC3)n2)c1,1,
Cc1cccc(NC(=S)NCc2ccccc2Cl)c1C,-2,
Cc1cc(C)c(NC(=O)COC(=O)C2CCCO2)c(C)c1 (stereo not given),0,
O=C(Cc1cccs1)N1CCN(S(=O)(=O)c2ccc(F)c(F)c2)CC1,10*,TTR inh HuH7=-11;TTR up confirm=1
CC(C)c1ncc(CO)n1Cc1c(Cl)cccc1Cl,-1,
COc1ccc([N+](=O)[O-])c(OC)c1C(=O)NC(=O)Nc1nc(C)cc(C)n1,6,
CCNc1sc(S(C)(=O)=O)nc1S(=O)(=O)c1ccc(Cl)cc1,1,
Cc1ccc(-n2nc3ccc(NC(=O)c4ccc5c(c4)OCO5)cc3n2)cc1,1,
CC(C)(C)S(=O)N1Cc2cc(=O)n(Cc3ccccc3)cc2[C@H]1CCO (stereo not given in full),11*,TTR inh HuH7=-9;TTR up confirm=1
SMILES,TTR transcr act,others
O=C(c1ccc2c(=O)n(-c3ccccc3)c(=S)[nH]c2c1)N1CCCCC1,0,
COc1ccc(NC(=O)CSc2nc3ccccc3c(=O)n2CCCN2CCOCC2)c(OC)c1,2,
O=C(NCCc1ccccc1)C(c1ccc(F)cc1)N(C(=O)c1csnn1)C1CC1 (stereo not given),-2,
CC(=O)c1cccc(NC(=O)C2Cc3c(-c4ccccc4)ccnc3O2)c1 (stereo not given),-1,
CC(C)c1ccc(NC2CCCN(C(=O)c3cccs3)C2)cc1 (stereo not given),11*,TTR inh HuH7=-5;TTR up confirm=-1
N#Cc1c(-c2cccc(Cl)c2)[nH]c(=S)[nH]c1=O,2,
CCCn1c(SCC(=O)N2CCc3ccccc32)nnc1-c1ccco1,-2,
COC(=O)[C@@]1(C(C)C)N=C(c2cc(OC)c(OC)c(OC)c2)[C@]2(O1)C(=O)N(Cc1cn(-c3ccccc3)nn1)c1cccc(Cl)c12,-1,
C[C@@H]1CCCN1c1cccc2c1S(=O)(=O)N(C1CC1)CCCO2,1,
CC(=O)NNC(=O)CCn1nnc(-c2ccc(Cl)cc2)n1,3,
Cc1ccc(NC(=O)Cc2n[nH]c(=S)n2C)cc1,11*,TTR inh HuH7=-5;TTR up confirm=1
Cc1cc(SCC(=O)c2cc3ccccc3o2)nc2ccccc12,0,
COc1ccc(S(=O)(=O)N(C)C[C@@H]2Oc3c(NC(=O)Nc4ccccc4)cccc3C(=O)N([C@@H](C)CO)C[C@H]2C)cc1,0,
CN(Cc1ccccc1)C(=O)OCc1cn(Cc2cccc(F)c2F)nn1,-1,
O=C(CCc1nnc(CCCc2ccccc2)o1)N1CCCCCC1,-1,
CC12CC3(C)CC(C)(C1)CC(C(=O)NC(=S)N1CCOCC1)(C2)C3,0,
O=C(N/N=C/C=C/c1ccccc1)c1cccnc1,2,
COc1ccc(S(=O)(=O)Nc2ccccc2)cc1OC,0,
N#C/C(=C(/O)CO/N=C/c1ccccc1Cl)c1nc2ccccc2[nH]1,0,
O=C(Nc1cccc(Br)c1)OC1CC2CC1[C@H]1CCCCN1C2 (stereo not given in full),0,
COc1cc(OC)nc(C(NC(=O)C2CCN(Cc3c[nH]c4ccccc34)CC2)c2ccc(Cl)cc2)n1 (stereo not given),-2,
O=C(OCC#CCSc1nnc(-c2cccc3ccccc23)o1)c1ccc(F)c(F)c1,0,
O=C(OCC(=O)N1c2ccccc2Sc2ccccc21)c1ccc[n+]([O-])c1,-2,
Cc1cn(S(=O)(=O)c2ccc(Cl)cc2)c(C)n1,2,
O=C(NNC(=S)Nc1ccccc1C(F)(F)F)C1CC1,1,
